Laboratory results published in PubChem BioAssay AID1220 (Sanford-Burnham Center for Chemical Genomics, 2008).
In all, about 190,000 compounds went through this assay and about 1,300 (0.68%) were called active. Only a selection was taken, and actives are over-represented in it overall. Unmarked numbers belong to inactive results. No stated cut-off is given here; in the data, active means inhibition above about 50%; inactive means the rest.

biological target: Mannose-6-phosphate isomerase (Homo sapiens) (UniProt P34949); assay: MPI inhibition at elevated mannose 6-phosphate – biochemical, fluorescence intensity, high mannose 6-phosphate, primary screen (AID 1220); details: recombinant PMI enzyme, coupled fluorescence intensity; at 20 µM; hits give high values
Sequence (P34949 whole entry, looked up): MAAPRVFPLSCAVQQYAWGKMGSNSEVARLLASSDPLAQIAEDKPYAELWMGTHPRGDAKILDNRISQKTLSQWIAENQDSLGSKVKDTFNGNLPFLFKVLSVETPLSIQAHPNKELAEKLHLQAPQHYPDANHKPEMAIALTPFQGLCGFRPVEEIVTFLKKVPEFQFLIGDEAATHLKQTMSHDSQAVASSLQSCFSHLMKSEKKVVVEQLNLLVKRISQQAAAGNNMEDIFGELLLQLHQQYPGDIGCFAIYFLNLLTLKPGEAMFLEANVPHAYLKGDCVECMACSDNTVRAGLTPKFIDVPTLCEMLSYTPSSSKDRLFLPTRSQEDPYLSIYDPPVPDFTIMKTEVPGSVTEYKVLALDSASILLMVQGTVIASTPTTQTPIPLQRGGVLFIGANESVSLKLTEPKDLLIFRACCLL

SMILES	inhibition
COc1cc(/C=C2\C(=O)NC(=O)N(c3ccccc3)C2=O)cc(OC)c1O	13%
CC1CN(c2ccc([N+](=O)[O-])c3cccnc23)CC(C)N1 (stereo not drawn)	63.1% (active)
CCN(CC)S(=O)(=O)c1ccc(N=Cc2c(O)n(-c3ccccc3)c(=O)[nH]c2=O)cc1	-8.6%
O=C(CSc1ccccc1)N1CCC2(CC1)OCCO2	14.1%
O=C(NC1(C(F)(F)F)Oc2ccc(Cl)cc2O1)N1CCC2(CC1)OCCO2 (stereo not drawn)	70.3% (active)
CCc1cccc(C)c1NC(=S)N1CC2CC(C1)c1cccc(=O)n1C2 (stereo not drawn)	-3.9%
CCC(C)NC(=O)CN1C(=O)CN=C(c2ccccc2)c2ccccc21 (stereo not drawn)	-11.3%
Oc1ccc(/C=N/NP(=S)(c2ccccc2)c2ccccc2)cc1	8.7%
O=C1CCCN1c1ccc(S(=O)(=O)O)cc1 (tested in a mixture with another compound)	-11.1%
CC(=O)NC1CC2CCCC(C1)N2 (stereo not drawn)	-5.2%
C=CCn1c(O)c(C(C)=Nc2cc(OC)ccc2OC)c(=O)[nH]c1=O	13%
N#Cc1cc2c(nc1SCC(=O)Nc1ccc(Cl)cc1)C1CCN2CC1	-2.2%
CC(=O)c1c(O)n(C)c(=S)n(-c2ccccc2)c1=O	-1.3%
CCCC1=C(C(=O)OCC)C2(C(=O)Nc3ccc(C)cc32)C(C#N)=C(N)O1 (stereo not drawn)	8.5%
COc1ccc2c(CN3CC=C(c4ccccc4)CC3)cc(=O)oc2c1	14.2%
Oc1ccc(/C=N/NP(=S)(c2ccccc2)c2ccccc2)c(O)c1O	52.2% (active)
O=C(c1ccc2c(c1)ncn2-c1ccc(F)cc1F)N1CCC2(CC1)OCCO2	-2.9%
CN(C)[C@@H]1C(=O)C(C(N)=O)=C(O)[C@@]2(O)C(=O)C3=C(O)c4c(O)ccc(Cl)c4[C@@](C)(O)C3C[C@@H]12 (stereo partly drawn)	16.4%
COc1ccc(CCn2c(O)c(/C=N/NC(=O)c3ccncc3)c(=O)[nH]c2=O)cc1OC	-12.8%
CCN(CC)c1ccc(N=Cc2c(O)n(CCC3=CCCCC3)c(=O)[nH]c2=O)cc1	58.1% (active)
CNC(=O)Oc1cccc(-c2cn3cc(OC(=O)NC)ccc3n2)c1	54.4% (active)
COc1ccc(N=C(C)c2c(O)n(C)c(=O)n(C)c2=O)c(OC)c1	-2.6%
CCOC(=O)c1c(NC(=O)c2c(N)n(CCCOC)c3nc4ccccc4nc23)sc2c1CCCC2	24.1%
O=c1[nH]c(=O)n(Cc2ccc(F)cc2)c(O)c1C=NCC1CCCO1 (stereo not drawn)	-20.4%
COc1ccc(OC)c(N2C(=O)NC(=O)/C(=C/c3ccc([N+](=O)[O-])s3)C2=O)c1	56.6% (active)
CCN(CC)C(=O)c1ccc(N2C(=O)C3CC=C(Cl)CC3C2=O)cc1 (stereo not drawn)	-1.5%
CNC(=O)Oc1ccc(-c2cn3cc(C)ccc3n2)cc1	4.6%
O[C@H]1C2CCC1C(N1CCCCC1)CC2 (stereo partly drawn)	5.7%
